# FBW7 act: activators of human E3 ligase FBW7; Q969H0; AlphaScreen FBW7–phospho-cyclin E peptide binding, activator screen; normalized activity (activation), % at 26.1 µM; 650,000 tested, 0.13% active; AID 1259310; in the data active = normalized activity above about 1.9%;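 note: purified mutant Fbw7 with reduced substrate affinity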
# GPR151 activ: activators of human GPR151; Q8TDV0; PathHunter beta-arrestin GPR151 cells, luminescence; activation, % at 11.2 µM; 650,000 tested, 1% active; AID 1508602; in the data active = activation above about 4.9%;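 note: 0% = median of compound wells and 100% = cells with positive control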
# TEAD-YAP inh: TEAD-YAP interaction inhibition. HEK-TIYL cells, TEAD-Gal4/YAP UAS-luciferase luminescence. 640,000 tested, 1.4% active. inhibition, % at 9.12 µM. AID 1259422; in the data active = inhibition above about 32%;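 note: 0% = median of test compound wells and 100% = reference inhibitor wells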
# MITF inh: blocks human microphthalmia-associated transcription factor; O75030; AlphaScreen MITF homodimerization, bead proximity signal; inhibition, % at 2.6 µM; 650,000 tested, 0.91% active; in the data active = inhibition above about 50%;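 note: 0% = vehicle wells with protein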
# GPR151 confirm: human GPR151 activation, confirmation screen; GPR151 PathHunter beta-arrestin cells, luminescence, 90 min; % of EA-reagent control over plate median; activation, % at 11.2 µM; 6,700 tested, under 10 active; shares compounds with GPR151 activ;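 active = mean percent activation across replicates above the confirmation screen cutoff of 4.91%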
# GPR119 ag: activates human GPR119 in a GPR151 counter-screen. AID 1508611. activation, % at 11.2 µM. shares compounds with GPR151 activ. GPR119 PathHunter beta-arrestin cells, luminescence, 90 min; 0 = compound-well median, 100 = enzyme-acceptor control. 6,700 tested, 0.3% active;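 active = mean percent activation in the counterscreen above 29.09%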;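 note: counterscreen on off-target GPR119 to flag nonselective hits from the GPR151 activator screen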
# The depositor's hits bear a star; . = no result given; ! = not confirmed by another sample. This is a sample that favours compounds with a hit; in the whole collection about 3.4% have one here.
SMILES,FBW7 act,GPR151 activ,TEAD-YAP inh,MITF inh,GPR151 confirm,GPR119 ag
Cc1cc([N+](=O)[O-])c(N2CCN(C)CC2)c([N+](=O)[O-])c1,1,0,13,9,.,.
O=C1Nc2ccc(Cl)cc2C(c2ccccc2Cl)=NC1O (stereo not drawn),0,6.8*,-18,6,1,-5
CC(=O)c1ccc(N2CCN(Cc3cccc(C)c3)CC2)cc1,0,0,-9,20,.,.
CCCCCCOc1ccc(CN2CCN(CCO)CC2)cc1,0,5.9*,-44,6,1,9
CC(C)CN1CCN(Cc2cc(F)ccc2F)CC1CCO (stereo not drawn),0,1,-6,5,.,.
COc1ccc(C(=O)c2ccc(N3CCNCC3)c(F)c2)cc1Br,0,1,21,48,.,.
Nc1ncnc2c1ccn2[C@@H]1O[C@H](CO)[C@@H](O)[C@H]1O,0,7.1*,100*,10,5.9*,4
O=c1c(CN2CC=C(c3ccc(F)cc3)CC2)coc2ccccc12,0,2,18,-7,.,.
CC(=O)C(C)Oc1cc(C)cc2oc(=O)c3c(c12)CCCC3 (stereo not drawn),0,22*,15,5,0,0
O=C(c1csc(-c2ccccc2)n1)N1CC2CC(C1)c1cccc(=O)n1C2 (stereo not drawn),0,-1,6,9,.,.
CCCC[N+]12CCC(CC1)C(C(=O)c1cccs1)C2 (stereo not drawn),0,5.8*,-8,24,1,-3
